Laboratory results: PubChem BioAssay
Activity calls are given as the source filed them. Unless noted, the rule behind the calls is not given here.

Legend:
[1] = tested on: Wnt5a (protein binding on small-molecule microarray); test: small molecules binding Wnt5a protein – biophysical, small-molecule microarray, 635/667 nm fluorescence, primary screen (AID 1142); details: 635 nm fluorescence, higher = more signal;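 note: fluorescence read at 667 nm with signal to noise per printed feature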
[2] = ATP-based viability of Huh7 replicon cells – cell-based, CellTiter-Glo luminescence, basal, 48 h, cytotoxicity control for HCV replication inhibitor project, primary screen (AID 1143); details: higher = more signal, called active from +8 up or from −8 down;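 note: Huh7 hepatoma cells carrying a hepatitis C replication reporter with no stimulus; test concentration not given here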
[3] = Pseudomonas biofilm growth suppression – PAO1 strain, BacTiter-Glo luminescence, LB-PBS, primary screen (AID 1144); details: P. aeruginosa PAO1 biofilm, 12 h, higher = more signal
[4] = basal CRE-LacZ reporter activity in PC12 – cell-based, unstimulated, primary screen (AID 1145); details: no forskolin, luminescence, 4.5 h, higher = more signal, called active from +8 up or from −8 down
[5] = forskolin-driven CRE-LacZ activity in PC12 – cell-based, CRE-LacZ reporter, forskolin-stimulated, primary screen (AID 1146); details: luminescence, 4.5 h, higher = more signal, called active from +8 up or from −8 down;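 note: PC12 cells with 6xCRE LacZ reporter stimulated by forskolin 10 µM; beta-galactosidase reporter signal reflecting CREB driven transcription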
[6] = target: Streptavidin (Streptomyces avidinii) (UniProt P22629); test: compounds binding control protein streptavidin – biophysical, small-molecule microarray, 635/667 nm fluorescence, artefact control for SMM compound annotation, primary screen (AID 1147); details: higher = more signal;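 note: signal reflects streptavidin binding to arrayed compounds as a control protein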
Streptavidin (Streptomyces avidinii), sequence (P22629 whole entry, looked up): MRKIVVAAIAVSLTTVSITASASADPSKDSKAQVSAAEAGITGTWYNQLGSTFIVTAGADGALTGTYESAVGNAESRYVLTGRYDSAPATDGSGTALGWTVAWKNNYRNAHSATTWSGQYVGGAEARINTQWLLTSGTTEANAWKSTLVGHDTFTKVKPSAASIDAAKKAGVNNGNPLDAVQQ

[7] = probe aInhba binding on compound microarray – biochemical, small-molecule microarray, 635/667 nm fluorescence, primary screen (AID 1148); details: higher = more signal;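 note: score merges 667nm spot fluorescence with signal-to-noise for antibody binding to printed compounds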
Torsin-1A (Homo sapiens) [8] = target: Torsin-1A (Homo sapiens) (UniProt O14656); test: TOR1A wild-type binding on microarray – cell lysate, small-molecule microarray, lysate, 635/667 nm, primary screen (AID 1149); details: COS7 hTOR1A-WT lysate, 635 nm fluorescence, higher = more signal
Torsin-1A (Homo sapiens), sequence (O14656 whole entry, looked up): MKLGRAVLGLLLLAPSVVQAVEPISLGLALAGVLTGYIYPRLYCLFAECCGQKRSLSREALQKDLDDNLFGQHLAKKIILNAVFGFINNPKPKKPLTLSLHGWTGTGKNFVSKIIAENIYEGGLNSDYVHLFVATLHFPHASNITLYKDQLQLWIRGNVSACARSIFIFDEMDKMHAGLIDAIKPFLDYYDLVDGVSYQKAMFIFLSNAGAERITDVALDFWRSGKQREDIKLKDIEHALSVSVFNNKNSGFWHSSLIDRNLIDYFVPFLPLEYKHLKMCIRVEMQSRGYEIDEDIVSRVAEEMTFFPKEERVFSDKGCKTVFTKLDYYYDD

Torsin-1A (Homo sapiens) [9] = target: Torsin-1A (Homo sapiens) (UniProt O14656); test: torsin A mutant lysate binding on microarrays – cell lysate, small-molecule microarray, COS7 lysate, 635/667 nm fluorescence, primary screen (AID 1150); details: COS7 hTOR1A mutant lysate, 635 nm fluorescence, higher = more signal;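 note: score pools 667 nm emission and signal to noise measuring lysate protein binding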
[10] = tested on: Sonic hedgehog protein (Shh); test: Sonic hedgehog microarray binding compounds – biochemical, small-molecule microarray, 635/667 nm fluorescence, primary screen (AID 1151); details: 635 nm fluorescence, higher = more signal;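 note: Shh protein binding to compounds spotted on small-molecule microarray slides; score combines spot fluorescence intensity with signal-to-noise across triplicate slides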

SMILES	composite z-score [1]	z-score [2]	z-score [3]	z-score [4]	z-score [5]	composite z-score [6]	composite z-score [7]	composite z-score (Torsin-1A (Homo sapiens) [8])	composite z-score (Torsin-1A (Homo sapiens) [9])	composite z-score [10]
CC1(C)O[C@H]2O[C@H]([C@H](O)CON=C3[C@H]4CCn5c(=O)n(-c6ccccc6)c(=O)n5[C@H]4[C@H](O)[C@@H]4O[C@H]34)[C@H](O)[C@H]2O1	0.0179	-0.279 (inactive)	-0.295 (inactive)	0.494 (inactive)	0.771 (inactive)	0.0676	-0.154	0.43	-0.0174	-0.217
CCOC(=O)[C@H](Cc1ccccc1)NC(=O)CCC1CC(OC(=O)NCc2cccc3ccccc23)CC2(CCCC(COC(=O)NCC3CCCCC3)O2)O1 (stereo not given in full)	0.297	-0.213 (inactive)	-0.441 (inactive)	-0.343 (inactive)	0.895 (inactive)	0.307	0.0155	0.156	0.224	0.955
O=C1C[C@H](c2ccccc2)[C@H](c2ccc(Br)cc2)O1	0.0974	-1.52 (inactive)	-1.42 (inactive)	0.375 (inactive)	-0.0385 (inactive)	0.521	-0.128	-0.0753	-0.022	0.212
CCN1C(=O)[C@H]2[C@H]3[C@H](O)[C@H](O)CC(=NOC(C)CN4CCCc5nc(C)c(C)cc54)[C@@H]3CC[C@H]2C1=O (stereo not given in full)	0.223	0.433 (inactive)	1.17 (inactive)	-0.882 (inactive)	-0.271 (inactive)	-0.0317	0.134	0.46	0.456	0.906
CC(C)CON=C1[C@H]2CCn3c(=O)n(C)c(=O)n3[C@H]2[C@H](O)[C@@H]2O[C@H]12	0.0208	0.736 (inactive)	-0.279 (inactive)	0.252 (inactive)	-0.28 (inactive)	0.212	-0.0405	0.558	-0.0543	0.637
C[C@H]1C=CCC(=O)OC[C@H](C)C(=O)N2CCC[C@H]2C(=O)OC1	0.193	-0.401 (inactive)	-0.324 (inactive)	-0.324 (inactive)	0.0267 (inactive)	-0.176	-0.182	3.32	3.03	2.35
O=C1C2=CC[C@H]3C(=O)N(Cc4ccccc4)C(=O)[C@H]3[C@H]2[C@H](O)[C@@H]2O[C@H]12	-0.134	-6.84 (inactive)	0.252 (inactive)	0.518 (inactive)	25 (active)	-0.0955	-0.128	0.367	0.216	-0.575
CO[C@@H]1C=CCC(=O)N[C@@H](C)C(=O)OC[C@@H](OC)[C@H](C)C=CCC(=O)OC[C@H]1C	0.552	-0.0206 (inactive)	0.457 (inactive)	0.876 (inactive)	-0.384 (inactive)	-0.477	-0.157	2.58	2.21	2.06
Cc1cc(C)c(-c2cc([C@H](C)ON=C[C@@H](C)[C@H](OCc3ccccc3)C(C)C)on2)c(C)c1	-0.18	-0.295 (inactive)	1.45 (inactive)	0.0944 (inactive)	-0.549 (inactive)	0.0366	-0.242	-0.477	-0.273	-0.16
CC(C)CON=C1C[C@@H](O)[C@@H](O)[C@@H]2[C@@H]3C(=O)N(C(C)(C)C)C(=O)[C@@H]3CC[C@@H]12	0.167	-2.95 (inactive)	-0.811 (inactive)	1.7 (inactive)	0.549 (inactive)	0.0099	-0.261	3.07	3.23	1.28
COc1ccc(COC(=O)NN=C2C[C@@H](O)[C@@H](O)[C@@H]3[C@@H]4C(=O)N([C@@H](C)c5ccccc5)C(=O)[C@@H]4CC[C@@H]23)cc1	0.251	1 (inactive)	-0.253 (inactive)	-0.113 (inactive)	0.0521 (inactive)	0.409	0.0111	0.699	0.388	-0.0113
C=CC[C@@H]1C=C[C@H](ON=C2C[C@@H](O)[C@@H](O)[C@@H]3[C@@H]4C(=O)N(CC)C(=O)[C@@H]4CC[C@@H]23)[C@@H](CO)O1	-0.123	-2.05 (inactive)	-1.39 (inactive)	2.83 (inactive)	-0.247 (inactive)	-0.816	-0.104	0.862	0.337	0.652
COC(=O)[C@H](C)NC(=O)CCC1CC(OC(=O)NCc2cccc3ccccc23)CC2(CCCC(COC(=O)NCc3ccccc3)O2)O1 (stereo not given in full)	0.276	-1.12 (inactive)	-1.33 (inactive)	-0.437 (inactive)	0.0493 (inactive)	0.777	0.0901	0.283	0.542	1.07
COC(=O)[C@H](C)NC(=O)CCC1CC(OC(=O)NCc2cccc3ccccc23)CC2(CCCC(COC(=O)NCCC(C)C)O2)O1 (stereo not given in full)	0.0905	-0.842 (inactive)	-0.386 (inactive)	-0.522 (inactive)	-0.135 (inactive)	-0.224	-0.0695	0.181	0.205	0.683
O=C1[C@H]2CCn3c(=O)n(-c4ccccc4)c(=O)n3[C@H]2[C@H](O)[C@@H]2O[C@H]12	0.0253	0.332 (inactive)	0.102 (inactive)	-0.0164 (inactive)	0.0871 (inactive)	0.556	-0.272	0.0097	0.109	0.24
CCN1C(=O)[C@H]2[C@H]3[C@H](O)[C@H](O)CC(=NOCC[C@@H]4C=C[C@H](OC(C)=O)[C@@H](COC(C)=O)O4)[C@@H]3CC[C@H]2C1=O	0.0885	-0.0735 (inactive)	0.857 (inactive)	0.0757 (inactive)	0.313 (inactive)	-0.0034	-0.109	0.014	0.296	0.55
